NFkB SMM – binders of NF-kB p50 subunit, primary screen, biochemical, small molecule microarray, anti-His fluorescence; Nuclear factor NF-kappa-B p105 subunit (Homo sapiens), P19838; anti-His fluorescence binding; calls only; 17,000 compounds, 1.3% hits; AID 624139, 2012;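 active = spot fluorescence over background significantly raised, with a chance value under 7% in all four replicate spots of the compound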;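 note: probe protein is his-tagged human p50 processed subunit at 1 µg/ml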
Target sequence (P19838 1-433 limits assumed): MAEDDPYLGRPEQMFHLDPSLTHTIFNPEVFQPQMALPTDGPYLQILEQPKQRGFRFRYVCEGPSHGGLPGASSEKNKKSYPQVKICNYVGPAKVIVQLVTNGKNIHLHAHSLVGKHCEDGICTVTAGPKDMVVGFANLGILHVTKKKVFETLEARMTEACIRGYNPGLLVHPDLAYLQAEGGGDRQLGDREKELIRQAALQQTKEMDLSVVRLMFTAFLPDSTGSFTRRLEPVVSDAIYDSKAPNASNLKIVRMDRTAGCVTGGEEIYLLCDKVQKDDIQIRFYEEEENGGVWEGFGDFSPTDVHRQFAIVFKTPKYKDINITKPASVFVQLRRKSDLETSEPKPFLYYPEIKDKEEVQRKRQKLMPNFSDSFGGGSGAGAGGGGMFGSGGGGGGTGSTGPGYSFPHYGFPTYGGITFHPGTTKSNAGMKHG
c-Myc SMM – binders of human c-Myc, primary screen, biochemical, small molecule microarray, anti-His fluorescence | 17,000 compounds, 1.5% hits | Myc proto-oncogene protein (Homo sapiens), P01106 | calls only | His-c-Myc binding | AID 624141, 2012;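 active = spot fluorescence over background with P-value below 7% in all four replicate spots, showing protein binding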
STAT3 binder – STAT3 binders, primary screen, biochemical, small molecule microarray, single point, set 2; Signal transducer and activator of transcription 3 (Homo sapiens), P40763; His-STAT3 binding, anti-His fluorescence; calls only; 17,000 compounds, 0.2% hits;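 active = compounds whose four printed spots each show fluorescence over background unusually high for their array block, chance value under 7%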
p53 mut binder – binders of human mutant p53, primary screen, biochemical, small molecule microarray, anti-GST fluorescence; mutant tumor protein p53 (GST-tagged), Homo sapiens; small molecule microarray binding; calls only; 17,000 compounds, 0.4% hits;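 active = compounds whose four printed spots each glow above background more than chance allows, each with a p-value under 7%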
Of the large screens only hits and unclear results are named; the others gave an inactive call. Rows were chosen to be rich in hits. Some 2.5% of all compounds tested hit in one or more screens of this group.

Cn1cc(C(=O)OCC2CCN(CCNS(C)(=O)=O)CC2)c2ccccc21	none
O=C(CSc1ccc([N+](=O)[O-])cn1)N1CCc2ccccc21	none
COC(=O)C1=COC(O[C@@H]2O[C@H](CO)[C@@H](OC(=O)/C=C/c3ccc(O)cc3)[C@H](O)[C@H]2O)[C@H]2[C@@H]1[C@H](O)C[C@]2(C)OC(C)=O (some centres not stated)	none
C[C@H](CO)N1C[C@H](C)[C@@H](CN(C)C)OCCCC[C@H](C)Oc2ccc(NC(=O)Nc3cccc4ccccc34)cc2C1=O	p53 mut binder active
C=CCOC(=O)[C@H]1[C@@H]2C(=O)O[C@@H](c3ccccc3)[C@@H](c3ccccc3)N2[C@@H](c2ccc(OCCOC(=O)[C@H]3C[C@H]4C(=O)N5CCC[C@H]5C(=O)N4[C@H]3c3ccc(O)cc3)cc2)[C@]12C(=O)Nc1ccccc12	NFkB SMM active
COC(=O)C(CC#Cc1ccc2c(c1)[C@]1(C(=O)N2)[C@H](C(=O)N2CCc3cc(OC)c(OC)cc3C2)[C@H]2C(=O)O[C@H](c3ccccc3)[C@H](c3ccccc3)N2[C@@H]1c1ccc(OCCO)cc1)C(=O)OC	none
C[C@@H]1CCCCO[C@H](CN(C)C(=O)c2ccccc2)[C@@H](C)CN([C@H](C)CO)C(=O)c2cc(NC(=O)Nc3ccc4c(c3)OCO4)ccc2O1	none
COCCOC(=O)N1C(=O)[C@@]2(c3cc(C#CC4=CCCCC4)ccc31)[C@H](C(=O)N1CCN(c3ncccn3)CC1)[C@H]1C(=O)O[C@H](c3ccccc3)[C@H](c3ccccc3)N1[C@@H]2c1ccccc1OCCO	NFkB SMM active
COc1ccc(NC(=S)NCCn2cc(Br)cn2)cc1OC	none
CNC[C@H]1Oc2ccc(NC(=O)CCCN(C)C)cc2CC(=O)N([C@H](C)CO)C[C@@H]1C	none
C[C@@H]1CCCCO[C@@H](CN(C)C(=O)Nc2cccc3ccccc23)[C@H](C)CN([C@H](C)CO)C(=O)c2cc(NC(=O)Nc3ccc(F)cc3)ccc2O1	NFkB SMM active, c-Myc SMM active
COc1cc2c(cc1OC)CN(C(=O)[C@@H]1[C@H]3C(=O)O[C@H](c4ccccc4)[C@H](c4ccccc4)N3[C@H](c3ccc(OCCO)cc3)[C@@]13C(=O)Nc1ccc(C#CC4(O)CCCCCC4)cc13)CC2	NFkB SMM active
COc1ccc(NCC(O)Cn2ccc3ccccc32)cc1 (configuration not stated)	none
COc1ccc(C(=O)NCC(=O)Nc2cccc(C(F)(F)F)c2)cc1	none
N#Cc1cc(C#N)c(SCCN2CCOCC2)nc1N	p53 mut binder active
CC(=O)O[C@H]1[C@H](Oc2ccccc2COC(=O)C2(O)C=CCCC2=O)O[C@H](CO)[C@@H](O)[C@@H]1O (some centres not stated)	none
C[C@@H]1CCCCO[C@H](CN(C)C(=O)c2ccccc2)[C@H](C)CN([C@@H](C)CO)C(=O)c2cc(NC(=O)Nc3ccc(F)cc3)ccc2O1	NFkB SMM active
COc1c(C=O)c(O)cc2c1C(=O)c1ccccc1C2=O	c-Myc SMM active
C=CCOC(=O)[C@@H]1[C@H]2C(=O)O[C@H](c3ccccc3)[C@H](c3ccccc3)N2[C@H](c2ccc(OCCOC(=O)[C@@H]3C[C@@H]4C(=O)N[C@@H](Cc5ccccc5)C(=O)N4[C@@H]3c3cccc(OCCO)c3)cc2)[C@@]12C(=O)Nc1ccc(I)cc12	NFkB SMM active
C[C@@H]1CC[C@]2(C(=O)O)CC[C@]3(C(=O)O)C(=CCC4[C@@]5(C)CC[C@H](O[C@@H]6O[C@@H](C)[C@H](O[C@@H]7O[C@H](CO)[C@@H](O)[C@H](O)[C@H]7O)[C@@H](O)[C@H]6O)C(C)(C)C5CC[C@]43C)C2[C@H]1C (some centres not stated)	none
C[C@H](CO)N1C[C@H](C)[C@H](CN(C)C(=O)c2ccccc2)OCCCC[C@H](C)Oc2ccc(NC(=O)Nc3ccc4c(c3)OCO4)cc2C1=O	c-Myc SMM active, p53 mut binder active
O=C(O)c1cc(O)c2c(c1)C(=O)c1cccc(O)c1C2=O	none
C[C@@H]1CN([C@@H](C)CO)C(=O)c2cccc(NC(=O)C3CC3)c2O[C@H]1CN(C)C(=O)Nc1ccccc1	none
CCCN(C)C[C@@H]1OCCCC[C@@H](C)Oc2ccc(NC(=O)Nc3ccc(F)cc3)cc2C(=O)N([C@H](C)CO)C[C@H]1C	NFkB SMM active
C[C@H](CO)N1C[C@H](C)[C@H](CN(C)C)OCCCC[C@H](C)Oc2ccc(NC(=O)Nc3cccc4ccccc34)cc2C1=O	none
C[C@@H]1CN([C@@H](C)CO)C(=O)c2cc(NC(=O)Nc3ccc(F)cc3)ccc2O[C@@H](C)CCCCO[C@H]1CN(C)C(=O)Cc1ccccc1	NFkB SMM active, c-Myc SMM active
C=C1CCC2(C(=O)OC3OC(CO)C(O)C(O)C3OC3OCC(O)C(O)C3O)CCC3(C)C(=CCC4C5(C)CCC(OC6OC(CO)C(O)C(O)C6O)C(C)(CO)C5CCC43C)C2C1 (configuration not stated)	none
C/C=C/CC(C)C(O)C1C(=O)NC(CC)C(=O)N(C)CC(=O)N(C)C(CC(C)C)C(=O)NC(C(C)C)C(=O)N(C)C(CC(C)C)C(=O)NC(C)C(=O)NC(C)C(=O)N(C)C(CC(C)C)C(=O)N(C)C(CC(C)C)C(=O)N(C)C(C(C)C)C(=O)N1C (configuration not stated)	NFkB SMM active (no result: c-Myc SMM)
Cc1noc(C)c1NC(=O)N(C)C[C@H]1Oc2ccc(NC(=O)Nc3cccc4ccccc34)cc2C(=O)N([C@H](C)CO)C[C@@H]1C	none
COc1cc2c(cc1OC)CN(C(=O)[C@H]1[C@@H]3C(=O)O[C@@H](c4ccccc4)[C@@H](c4ccccc4)N3[C@@H](c3ccc(OCCO)cc3)[C@]13C(=O)Nc1ccc(C#CC4=CCCCC4)cc13)CC2	NFkB SMM active
COc1ccc(S(=O)(=O)Nc2ccc3c(c2)C(=O)N([C@@H](C)CO)C[C@@H](C)[C@H](CN(C)C(=O)Nc2ccc4c(c2)OCO4)OCCCC[C@@H](C)O3)cc1	none
COc1ccc(Cl)cc1NC(=S)NCCCN1CCCC1=O	c-Myc SMM active
CC(C)NC(=O)N(C)C[C@@H]1OCCCC[C@H](C)Oc2ccc(NC(=O)Nc3cccc4ccccc34)cc2C(=O)N([C@@H](C)CO)C[C@H]1C	none
C[C@H](CO)N1C[C@H](C)[C@@H](CN(C)C(=O)Nc2ccc(F)cc2)Oc2ccc(NS(C)(=O)=O)cc2C1=O	none
O=C1O[C@H](c2ccccc2)[C@H](c2ccccc2)N2[C@H]1[C@@H](C(=O)O)[C@]1(C(=O)Nc3ccc(C#CCCO)cc31)[C@H]2c1ccc(O)cc1	none

Screening results: PubChem, Broad Institute
